Results reported in the supplement of paper PMC10849652.
The full data set covers some 7,900 targets. This sample favours those with a hit. About 0.6% of all pairs of compound and target were hits. A number with no mark means an inactive call.

Columns and labels:
Experiment in all cases: log2 fold change, soluble protein after heating vs DMSO (PISA); higher = thermal stabilisation; K562 cells, 10 uM, 30 min; active = over 0.2 and 3.5 SD of the protein, either way, in both replicates (recomputed)
[1] = compound: COC1=CC=C(C=C1)CN2C=CC3=C2C=C(C=C3)C(=O)NO
Procedure, shortened: (§1)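 Aliquots of K562 cells (2×10^6 cells/mL) treated with 10 μM compound for 30 min were heated for 3 min over 48°C-58°C. After pooling and extraction in PBS with 0.5% NP-40 at 4°C, soluble protein from a 21,000xg, 90 min spin was quantified by TMTpro 16plex LC-MS/MS with channel sums equalised. Thermal stability is expressed against control samples, from duplicates, as a log2 fold change.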

filanesib = compound: CON(C)C(=O)N1N=C(c2cc(F)ccc2F)S[C@@]1(CCCN)c1ccccc1 [filanesib]
Procedure, shortened: as §1

zotarolimus = compound: CO[C@H]1C[C@@H]2CC[C@@H](C)[C@@](O)(O2)C(=O)C(=O)N2CCCC[C@H]2C(=O)O[C@H]([C@H](C)C[C@@H]2CC[C@H](n3cnnn3)[C@H](OC)C2)CC(=O)[C@H](C)/C=C(\C)[C@@H](O)[C@@H](OC)C(=O)[C@H](C)C[C@H](C)/C=C/C=C/C=C/1C [zotarolimus]
Procedure, shortened: as §1

idasanutlin = compound: COc1cc(C(=O)O)ccc1NC(=O)[C@@H]1N[C@@H](CC(C)(C)C)[C@](C#N)(c2ccc(Cl)cc2F)[C@H]1c1cccc(Cl)c1F [idasanutlin]
Procedure, shortened: as §1

alisertib = compound: COc1cc(Nc2ncc3c(n2)-c2ccc(Cl)cc2C(c2c(F)cccc2OC)=NC3)ccc1C(=O)O [alisertib]
Procedure, shortened: as §1

[2] = compound: COc1cc2nc(-c3cc(F)ccc3O)nc(N[C@@H]3CNC[C@H]3C(C)(C)O)c2cc1OC
Procedure, shortened: as §1

gefitinib = compound: COc1cc2ncnc(Nc3ccc(F)c(Cl)c3)c2cc1OCCCN1CCOCC1 [gefitinib]
Procedure, shortened: as §1

[3] = compound: COc1cccc2cc(-c3nc([C@H]4CC[C@H](C(=O)O)CC4)n4ncnc(N)c34)[nH]c12
Procedure, shortened: as §1

lapatinib = compound: CS(=O)(=O)CCNCc1ccc(-c2ccc3ncnc(Nc4ccc(OCc5cccc(F)c5)c(Cl)c4)c3c2)o1 [lapatinib]
Procedure, shortened: as §1

pictilisib = compound: CS(=O)(=O)N1CCN(Cc2cc3nc(-c4cccc5[nH]ncc45)nc(N4CCOCC4)c3s2)CC1 [pictilisib]
Procedure, shortened: as §1

[4] = compound: CS(=O)(=O)c1ccc(-c2cnc(N)c(C(=O)Nc3ccccc3)n2)cc1
Procedure, shortened: as §1

crizotinib = compound: C[C@@H](Oc1cc(-c2cnn(C3CCNCC3)c2)cnc1N)c1c(Cl)ccc(F)c1Cl [crizotinib]
Procedure, shortened: as §1

[5] = compound: C[C@@H]1COCCN1C2=NC(=NC(=C2)C3(CC3)S(=O)(=O)C)C4=C5C=CNC5=CC=C4
Procedure, shortened: as §1

[6] = compound: C[C@H](C1=CC=C(C=C1)C(=O)NC2=C3C=CNC3=NC=C2)N
Procedure, shortened: as §1

duvelisib = compound: C[C@H](Nc1ncnc2nc[nH]c12)c1cc2cccc(Cl)c2c(=O)n1-c1ccccc1 [duvelisib]
Procedure, shortened: as §1

gandotinib = compound: Cc1cc(Nc2cc(CN3CCOCC3)c3nc(C)c(Cc4ccc(Cl)cc4F)n3n2)n[nH]1 [gandotinib]
Procedure, shortened: as §1

tozasertib = compound: Cc1cc(Nc2cc(N3CCN(C)CC3)nc(Sc3ccc(NC(=O)C4CC4)cc3)n2)n[nH]1 [tozasertib]
Procedure, shortened: as §1

[7] = compound: Cc1cc(SCc2sc(-c3ccc(C(F)(F)F)cc3)nc2C)ccc1OCC(=O)O
Procedure, shortened: as §1

doramapimod = compound: Cc1ccc(-n2nc(C(C)(C)C)cc2NC(=O)Nc2ccc(OCCN3CCOCC3)c3ccccc23)cc1 [doramapimod]
Procedure, shortened: as §1

ispinesib = compound: Cc1ccc(C(=O)N(CCCN)[C@@H](c2nc3cc(Cl)ccc3c(=O)n2Cc2ccccc2)C(C)C)cc1 [ispinesib]
Procedure, shortened: as §1

UniProt P42226, sequence (P42226 whole entry, looked up): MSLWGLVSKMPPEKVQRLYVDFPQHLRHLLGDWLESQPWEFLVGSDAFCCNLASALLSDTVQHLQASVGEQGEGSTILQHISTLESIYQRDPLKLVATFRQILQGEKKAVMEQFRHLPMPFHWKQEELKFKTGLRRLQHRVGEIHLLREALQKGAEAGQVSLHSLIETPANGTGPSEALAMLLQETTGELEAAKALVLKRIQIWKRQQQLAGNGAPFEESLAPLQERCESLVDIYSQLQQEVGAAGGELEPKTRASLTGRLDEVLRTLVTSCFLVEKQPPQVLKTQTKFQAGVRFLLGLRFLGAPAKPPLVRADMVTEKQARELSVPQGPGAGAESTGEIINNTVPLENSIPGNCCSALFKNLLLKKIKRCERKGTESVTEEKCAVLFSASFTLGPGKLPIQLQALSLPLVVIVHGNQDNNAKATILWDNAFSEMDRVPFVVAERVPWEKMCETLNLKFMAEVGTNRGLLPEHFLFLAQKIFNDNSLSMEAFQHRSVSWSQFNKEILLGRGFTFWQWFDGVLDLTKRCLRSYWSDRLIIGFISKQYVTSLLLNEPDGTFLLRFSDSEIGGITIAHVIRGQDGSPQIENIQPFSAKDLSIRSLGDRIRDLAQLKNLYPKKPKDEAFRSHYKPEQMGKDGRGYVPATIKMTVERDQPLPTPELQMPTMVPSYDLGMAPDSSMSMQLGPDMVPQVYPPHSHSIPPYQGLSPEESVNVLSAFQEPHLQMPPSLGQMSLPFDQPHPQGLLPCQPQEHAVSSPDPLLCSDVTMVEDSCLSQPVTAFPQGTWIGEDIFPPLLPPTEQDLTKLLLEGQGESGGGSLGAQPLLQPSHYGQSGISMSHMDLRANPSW
UniProt O00193, sequence (O00193 whole entry, looked up): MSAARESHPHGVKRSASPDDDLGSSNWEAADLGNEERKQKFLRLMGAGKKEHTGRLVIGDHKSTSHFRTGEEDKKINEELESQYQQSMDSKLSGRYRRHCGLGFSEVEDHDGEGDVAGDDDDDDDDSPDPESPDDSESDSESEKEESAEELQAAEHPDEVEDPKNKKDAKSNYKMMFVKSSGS
UniProt P04183, sequence (P04183 whole entry, looked up): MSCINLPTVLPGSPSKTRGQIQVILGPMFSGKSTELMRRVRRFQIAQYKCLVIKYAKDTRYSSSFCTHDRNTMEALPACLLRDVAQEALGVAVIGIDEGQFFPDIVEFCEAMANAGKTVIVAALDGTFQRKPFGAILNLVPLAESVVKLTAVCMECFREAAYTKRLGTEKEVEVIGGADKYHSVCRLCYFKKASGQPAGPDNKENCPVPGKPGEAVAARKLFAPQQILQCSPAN
UniProt Q96CQ1, sequence (Q96CQ1 whole entry, looked up): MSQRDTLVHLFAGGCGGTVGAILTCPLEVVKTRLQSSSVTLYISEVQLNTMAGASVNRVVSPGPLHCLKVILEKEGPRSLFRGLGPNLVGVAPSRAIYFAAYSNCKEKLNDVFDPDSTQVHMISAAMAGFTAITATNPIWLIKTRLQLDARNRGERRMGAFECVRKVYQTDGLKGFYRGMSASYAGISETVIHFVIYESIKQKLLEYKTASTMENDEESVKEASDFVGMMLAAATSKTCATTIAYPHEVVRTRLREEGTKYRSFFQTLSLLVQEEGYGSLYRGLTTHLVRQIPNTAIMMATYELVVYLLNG
UniProt Q92581, sequence (Q92581 whole entry, looked up): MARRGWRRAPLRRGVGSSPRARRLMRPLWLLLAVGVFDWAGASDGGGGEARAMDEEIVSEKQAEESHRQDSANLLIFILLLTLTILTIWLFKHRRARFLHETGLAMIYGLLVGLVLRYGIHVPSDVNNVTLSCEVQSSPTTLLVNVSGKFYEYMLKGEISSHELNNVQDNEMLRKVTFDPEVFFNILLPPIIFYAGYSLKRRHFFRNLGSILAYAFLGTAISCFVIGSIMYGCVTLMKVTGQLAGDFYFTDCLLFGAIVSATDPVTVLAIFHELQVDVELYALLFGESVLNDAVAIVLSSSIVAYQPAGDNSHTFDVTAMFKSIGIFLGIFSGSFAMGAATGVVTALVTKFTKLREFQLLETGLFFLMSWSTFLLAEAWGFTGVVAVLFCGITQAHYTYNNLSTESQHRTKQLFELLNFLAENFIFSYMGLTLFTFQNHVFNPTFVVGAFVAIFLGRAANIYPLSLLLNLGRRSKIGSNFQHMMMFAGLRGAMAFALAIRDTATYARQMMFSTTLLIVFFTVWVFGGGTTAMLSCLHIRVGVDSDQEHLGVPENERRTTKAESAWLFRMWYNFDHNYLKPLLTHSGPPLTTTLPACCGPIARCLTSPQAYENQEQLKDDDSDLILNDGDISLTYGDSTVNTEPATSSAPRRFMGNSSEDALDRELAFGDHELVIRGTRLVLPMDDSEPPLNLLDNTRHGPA
UniProt Q9UNH7, sequence (Q9UNH7 whole entry, looked up): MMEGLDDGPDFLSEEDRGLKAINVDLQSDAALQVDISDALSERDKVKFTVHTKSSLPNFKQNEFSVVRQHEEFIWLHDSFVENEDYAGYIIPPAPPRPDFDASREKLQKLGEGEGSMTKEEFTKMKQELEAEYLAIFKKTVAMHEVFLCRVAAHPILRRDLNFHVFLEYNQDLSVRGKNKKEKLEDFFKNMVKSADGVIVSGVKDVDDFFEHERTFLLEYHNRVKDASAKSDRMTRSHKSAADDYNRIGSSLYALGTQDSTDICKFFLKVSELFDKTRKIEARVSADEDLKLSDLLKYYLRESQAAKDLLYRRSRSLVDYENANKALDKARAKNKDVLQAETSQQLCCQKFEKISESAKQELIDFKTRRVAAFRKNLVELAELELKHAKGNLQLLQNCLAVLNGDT
UniProt O60749, sequence (O60749 whole entry, looked up): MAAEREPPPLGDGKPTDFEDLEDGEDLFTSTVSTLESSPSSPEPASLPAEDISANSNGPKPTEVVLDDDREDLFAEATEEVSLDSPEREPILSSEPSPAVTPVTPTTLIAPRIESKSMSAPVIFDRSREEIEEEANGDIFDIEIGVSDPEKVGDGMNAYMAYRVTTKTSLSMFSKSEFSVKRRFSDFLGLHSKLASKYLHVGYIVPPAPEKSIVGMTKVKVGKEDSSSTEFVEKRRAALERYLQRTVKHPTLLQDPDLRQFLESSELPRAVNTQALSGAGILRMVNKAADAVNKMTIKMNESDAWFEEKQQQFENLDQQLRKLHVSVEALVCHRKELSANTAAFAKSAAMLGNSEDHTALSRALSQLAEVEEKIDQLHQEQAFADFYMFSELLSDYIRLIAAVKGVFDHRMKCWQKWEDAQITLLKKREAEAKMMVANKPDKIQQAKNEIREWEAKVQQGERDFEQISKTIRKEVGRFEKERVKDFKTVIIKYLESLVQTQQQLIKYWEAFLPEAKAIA
UniProt P51692, sequence (P51692 whole entry, looked up): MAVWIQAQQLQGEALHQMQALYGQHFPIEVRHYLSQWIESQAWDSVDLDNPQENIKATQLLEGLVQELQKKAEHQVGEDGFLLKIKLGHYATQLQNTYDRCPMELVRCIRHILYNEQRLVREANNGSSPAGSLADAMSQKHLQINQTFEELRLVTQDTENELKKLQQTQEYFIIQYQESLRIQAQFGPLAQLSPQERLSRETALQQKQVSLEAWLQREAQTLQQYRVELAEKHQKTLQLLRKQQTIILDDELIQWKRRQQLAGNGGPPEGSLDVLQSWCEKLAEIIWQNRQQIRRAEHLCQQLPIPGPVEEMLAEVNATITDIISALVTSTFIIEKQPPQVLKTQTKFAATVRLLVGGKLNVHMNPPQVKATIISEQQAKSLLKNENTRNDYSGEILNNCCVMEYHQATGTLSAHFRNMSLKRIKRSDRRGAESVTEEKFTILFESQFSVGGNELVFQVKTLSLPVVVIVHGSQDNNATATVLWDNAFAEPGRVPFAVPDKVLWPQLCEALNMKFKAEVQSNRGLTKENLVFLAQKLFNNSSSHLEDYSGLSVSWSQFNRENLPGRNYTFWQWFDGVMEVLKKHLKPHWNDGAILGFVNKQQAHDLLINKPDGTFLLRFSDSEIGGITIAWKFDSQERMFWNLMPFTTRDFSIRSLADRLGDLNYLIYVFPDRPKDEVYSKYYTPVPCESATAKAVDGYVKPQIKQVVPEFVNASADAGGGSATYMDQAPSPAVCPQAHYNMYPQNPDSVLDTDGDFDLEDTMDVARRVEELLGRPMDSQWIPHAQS
UniProt Q08945, sequence (Q08945 whole entry, looked up): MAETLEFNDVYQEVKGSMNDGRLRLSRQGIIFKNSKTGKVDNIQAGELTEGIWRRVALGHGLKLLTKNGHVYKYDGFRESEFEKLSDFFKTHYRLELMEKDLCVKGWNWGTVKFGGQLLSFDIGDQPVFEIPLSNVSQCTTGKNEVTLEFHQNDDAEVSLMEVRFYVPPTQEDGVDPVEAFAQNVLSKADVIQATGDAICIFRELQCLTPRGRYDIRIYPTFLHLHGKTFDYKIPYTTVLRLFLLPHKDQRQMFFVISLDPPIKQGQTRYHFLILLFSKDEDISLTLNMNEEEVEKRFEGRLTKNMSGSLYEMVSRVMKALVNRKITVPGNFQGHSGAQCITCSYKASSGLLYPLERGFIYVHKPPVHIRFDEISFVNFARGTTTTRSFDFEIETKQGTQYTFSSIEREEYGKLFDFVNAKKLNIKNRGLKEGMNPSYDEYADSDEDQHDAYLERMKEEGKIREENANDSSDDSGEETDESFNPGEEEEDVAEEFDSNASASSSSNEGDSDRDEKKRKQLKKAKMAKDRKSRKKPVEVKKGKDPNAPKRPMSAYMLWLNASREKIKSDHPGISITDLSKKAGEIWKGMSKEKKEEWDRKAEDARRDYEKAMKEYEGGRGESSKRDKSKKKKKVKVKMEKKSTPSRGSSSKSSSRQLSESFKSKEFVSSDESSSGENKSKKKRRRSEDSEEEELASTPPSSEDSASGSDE
UniProt O75494, sequence (O75494 whole entry, looked up): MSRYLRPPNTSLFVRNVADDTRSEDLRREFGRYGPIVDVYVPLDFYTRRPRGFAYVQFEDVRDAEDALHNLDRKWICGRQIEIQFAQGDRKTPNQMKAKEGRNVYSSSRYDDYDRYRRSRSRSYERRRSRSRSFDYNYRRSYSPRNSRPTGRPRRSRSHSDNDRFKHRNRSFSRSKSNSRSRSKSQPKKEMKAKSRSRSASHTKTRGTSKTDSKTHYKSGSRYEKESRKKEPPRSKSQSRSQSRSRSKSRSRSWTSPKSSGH

Target | log2 fold change [1] | log2 fold change (filanesib) | log2 fold change (zotarolimus) | log2 fold change (idasanutlin) | log2 fold change (alisertib) | log2 fold change [2] | log2 fold change (gefitinib) | log2 fold change [3] | log2 fold change (lapatinib) | log2 fold change (pictilisib) | log2 fold change [4] | log2 fold change (crizotinib) | log2 fold change [5] | log2 fold change [6] | log2 fold change (duvelisib) | log2 fold change (gandotinib) | log2 fold change (tozasertib) | log2 fold change [7] | log2 fold change (doramapimod) | log2 fold change (ispinesib)
SNX2 (UniProt O60749) | 0.011 | -0.156 | 0.037 | 0 | 0.013 | -0.101 | -0.105 | 0.029 | 0.001 | -0.104 | -0.034 | -0.223 | 0.006 | -0.039 | -0.107 | -0.216 | -0.102 | 0.041 | -0.014 | -0.184
SUN2 (UniProt Q9UH99) | 0.028 | 0.013 | 0.017 | 0.077 | -0.044 | -0.194 | -0.078 | -0.007 | 0.066 | 0.071 | -0.001 | -0.094 | 0.063 | 0.044 | -0.008 | 0.004 | -0.008 | 0.05 | 0.077 | -0.104
SRPRB (UniProt Q9Y5M8) | 0.133 | -0.076 | 0.018 | -0.11 | -0.021 | 0.136 | -0.001 | -0.03 | 0.048 | -0.022 | -0.006 | 0.01 | 0.059 | -0.042 | 0.012 | 0.055 | -0.017 | 0.083 | -0.026 | 0.055
SMAP (UniProt O00193) | -0.046 | -0.154 | -0.018 | 0.005 | -0.01 | 0.02 | 0.033 | 0.051 | -0.013 | -0.016 | 0.004 | -0.06 | -0.01 | -0.082 | 0.017 | -0.032 | 0 | -0.03 | 0.023 | -0.015
STAT6 (UniProt P42226) | 0.019 | 0.091 | 0.055 | 0.102 | 0.094 | 0.002 | 0.014 | 0.155 | -0.016 | -0.13 | -0.083 | -0.037 | 0.028 | -0.011 | -0.132 | -0.269 | 0.171 | -0.123 | 0.043 | -0.033
STAT5B (UniProt P51692) | 0.13 | -0.036 | 0.112 | 0.086 | -0.038 | -0.115 | 0.046 | -0.094 | 0.029 | -0.148 | 0.119 | -0.353 | -0.037 | -0.014 | -0.164 | -0.209 | 0.129 | 0.097 | -0.09 | -0.082
TJP1 (UniProt Q07157) | 0.02 | 0.035 | 0.03 | 0.001 | -0.059 | 0.005 | 0.038 | 0.055 | -0.006 | 0.017 | 0.004 | -0.016 | 0.044 | -0.06 | 0.076 | -0.124 | 0.064 | 0.061 | -0.01 | 0.026
SSRP1 (UniProt Q08945) | 0.118 | 0.023 | 0.036 | -0.005 | -0.037 | -0.05 | 0.028 | -0.014 | 0.008 | -0.026 | -0.024 | -0.018 | 0.144 | -0.088 | 0.029 | -0.029 | 0.087 | 0.072 | -0.027 | 0.048
SRSF10 (UniProt O75494) | -0.102 | 0.424 | -0.157 | 0.388 | -0.099 | -0.169 | -0.009 | -0.056 | 0.101 | -0.042 | -0.176 | 0.153 | -0.539 | 0.259 | -0.139 | 0.183 | 0.095 | 0.036 | 0.222 | -0.172
SNX6 (UniProt Q9UNH7) | -0.036 | -0.187 | 0.02 | -0.01 | -0.035 | -0.109 | -0.123 | 0.004 | -0.055 | -0.252 | -0.169 | -0.323 | -0.014 | -0.033 | -0.277 | -0.5 (active) | -0.118 | 0.061 | -0.036 | -0.281
TAOK3 (UniProt Q9H2K8) | 0.047 | 0.014 | 0.002 | -0.003 | -0.038 | -0.049 | 0.001 | -0.011 | 0.061 | -0.001 | -0.051 | -0.03 | -0.008 | -0.13 | 0.014 | -0.08 | 0.011 | 0.057 | 0.023 | 0.01
SLC25A36 (UniProt Q96CQ1) | 0.006 | -0.069 | 0.013 | -0.064 | -0.03 | 0.083 | -0.014 | 0.001 | 0.107 | 0.052 | 0.016 | 0.067 | -0.061 | -0.011 | 0.195 | 0.313 | -0.059 | -0.089 | -0.027 | -0.021
TK1 (UniProt P04183) | -0.012 | -0.258 (active) | -0.023 | -0.011 | -0.034 | 0.021 | -0.018 | 0.073 | -0.009 | 0.045 | -0.046 | 0.011 | -0.008 | -0.097 | 0.004 | -0.055 | -0.032 | -0.03 | -0.013 | 0.017
SLC7A6 (UniProt Q92536) | -0.236 (active) | 0.009 | -0.001 | -0.02 | -0.069 | 0.028 | 0.073 | 0.048 | 0.033 | 0.048 | -0.011 | 0.065 | -0.173 | -0.149 | 0.116 | -0.114 | -0.006 | -0.041 | 0.001 | 0.17
SLC9A6 isoform 2 (UniProt Q92581) | -0.077 | -0.051 | -0.062 | -0.011 | -0.013 | 0.062 | -0.017 | 0.071 | 0.003 | 0.129 | 0.028 | 0.048 | 0.022 | -0.005 | 0.079 | -0.105 | -0.024 | -0.067 | 0 | -0.331 (active)
TBC1D23 (UniProt Q9NUY8) | 0.07 | -0.184 | -0.002 | 0.068 | 0.023 | -0.19 | -0.058 | 0.021 | -0.053 | -0.067 | -0.026 | -0.019 | 0.022 | 0 | 0.002 | -0.205 | -0.042 | 0.028 | -0.027 | -0.48 (active)
